# Laboratory results published in PubChem BioAssay AID1159580 (chemical genetic matrix, 2015).
# Where “and” joins values, the source holds several entries; their conditions need not be identical. Identical values can stand only once. Screen size: about 5,500 compounds; about 2,000 (36%) were called active. Not shown: some 18% with an inconclusive outcome. This is one part of the list. Values without a mark were called inactive. Cut-off read from the data, not from the text of the source: active = normalized growth mostly below about 0.91 (no sharp cut-off); inconclusive = no clear call, values can overlap the other calls; inactive = mostly above about 0.92.
# Experiment: chemical genetic growth profiling, strain panel (AID 1159580);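 note: tested at 20 µM; growth read once vehicle control cultures reached saturation at 30 °C; 1 = growth at the plate median or of vehicle wells; lower values mean less growth of the strain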
# Details: S. cerevisiae deletion strains, growth OD
smiles,measurement,setting,value
ClC1=C(Cl)C2(Cl)C3C(Cl)C=CC3C1(Cl)C2(Cl)Cl (configuration not stated),normalized growth,"locus YAL013W, strain DEP1, stronger effect = lower value",0.999
same,normalized growth,"locus YAL021C, strain ccr4, stronger effect = lower value",0.99
same,normalized growth,"locus YAL026C, strain drs2, stronger effect = lower value",0.999
same,normalized growth,"locus YAL030W, strain snc1, stronger effect = lower value",1.01
same,normalized growth,"locus YBL061C, strain skt5, stronger effect = lower value",1.01
same,normalized growth,"locus YBR009C, strain hhf1, stronger effect = lower value",0.983
same,normalized growth,"locus YBR021W, strain FUR4, stronger effect = lower value",0.987
same,normalized growth,"locus YBR023C, strain chs3, stronger effect = lower value",0.998
same,normalized growth,"locus YBR171W, strain sec66, stronger effect = lower value",0.994
same,normalized growth,"locus YBR229C, strain ROT2, stronger effect = lower value",0.991
same,normalized growth,"locus YBR231C, strain swc5, stronger effect = lower value",0.999
same,normalized growth,"locus YBR279W, strain paf1, stronger effect = lower value",1
same,normalized growth,"locus YCL011C, strain gbp2, stronger effect = lower value",0.996
same,normalized growth,"locus YCL016C, strain dcc1, stronger effect = lower value",0.998
same,normalized growth,"locus YCL029C, strain bik1, stronger effect = lower value",0.965
same,normalized growth,"locus YCL061C, strain MRC1, stronger effect = lower value",0.996
same,normalized growth,"locus YCL069W, strain vba3, stronger effect = lower value",1.01
same,normalized growth,"locus YCR088W, strain abp1, stronger effect = lower value",0.998
same,normalized growth,"locus YDL005C, strain med2, stronger effect = lower value",1.01
same,normalized growth,"locus YDL035C, strain GPR1, stronger effect = lower value",0.962
same,normalized growth,"locus YDL040C, strain nat1, stronger effect = lower value",1.01
same,normalized growth,"locus YDL074C, strain BRE1, stronger effect = lower value",1
same,normalized growth,"locus YDL101C, strain DUN1, stronger effect = lower value",0.989
same,normalized growth,"locus YDL134C, strain PPH21, stronger effect = lower value",0.99
same,normalized growth,"locus YDL185W, strain tfp1, stronger effect = lower value",0.983
same,normalized growth,"locus YDL192W, strain arf1, stronger effect = lower value",0.98
same,normalized growth,"locus YDR001C, strain nth1, stronger effect = lower value",1
same,normalized growth,"locus YDR069C, strain doa4, stronger effect = lower value",0.981
same,normalized growth,"locus YDR101C, strain arx1, stronger effect = lower value",0.992
same,normalized growth,"locus YDR137W, strain rgp1, stronger effect = lower value",0.925
same,normalized growth,"locus YDR150W, strain NUM1, stronger effect = lower value",0.995
same,normalized growth,"locus YDR159W, strain sac3, stronger effect = lower value",0.817 (active)
same,normalized growth,"locus YDR162C, strain NBP2, stronger effect = lower value",0.999
same,normalized growth,"locus YDR195W, strain ref2",0.913
same,normalized growth,"locus YDR297W, strain sur2, stronger effect = lower value",1
same,normalized growth,"locus YDR318W, strain mcm21, stronger effect = lower value",0.978
same,normalized growth,"locus YDR334W, strain swr1, stronger effect = lower value",1.02
same,normalized growth,"locus YDR335W, strain msn5, stronger effect = lower value",1.01
same,normalized growth,"locus YDR388W, stronger effect = lower value",0.974
same,normalized growth,"locus YDR392W, strain spt3, stronger effect = lower value",0.975
same,normalized growth,"locus YDR502C, strain sam2, stronger effect = lower value",0.984
same,normalized growth,"locus YEL003W, strain gim4, stronger effect = lower value",0.995
same,normalized growth,"locus YEL037C, strain rad23, stronger effect = lower value",1.01
same,normalized growth,"locus YEL061C, strain CIN8 (second series), stronger effect = lower value",1.01
same,normalized growth,"locus YEL061C, strain CIN8, stronger effect = lower value",1
same,normalized growth,"locus YER015W, strain faa2, stronger effect = lower value",0.992
same,normalized growth,"locus YER016W, strain bim1, stronger effect = lower value",1
same,normalized growth,"locus YER110C, stronger effect = lower value",0.978
same,normalized growth,"locus YER111C, strain swi4, stronger effect = lower value",1
same,normalized growth,"locus YER155C, strain BEM2 (second series), stronger effect = lower value",0.998
same,normalized growth,"locus YER155C, strain BEM2, stronger effect = lower value",1.01
same,normalized growth,"locus YER167W, strain BCK2, stronger effect = lower value",0.98
same,normalized growth,"locus YFR010W, strain ubp6, stronger effect = lower value",0.995
same,normalized growth,"locus YGL078C, strain dbp3, stronger effect = lower value",0.988
same,normalized growth,"locus YGL086W, strain mad1, stronger effect = lower value",0.99
same,normalized growth,"locus YGL167C, strain pmr1, stronger effect = lower value",0.998
same,normalized growth,"locus YGL173C, strain kem1, stronger effect = lower value",0.993
same,normalized growth,"locus YGL227W, strain vid30, stronger effect = lower value",1
same,normalized growth,"locus YGL240W, strain doc1, stronger effect = lower value",0.986
same,normalized growth,"locus YGL248W, strain PDE1, stronger effect = lower value",0.991
same,normalized growth,"locus YGL253W, strain hxk2, stronger effect = lower value",0.999
same,normalized growth,"locus YGR078C, strain PAC10, stronger effect = lower value",0.993
same,normalized growth,"locus YGR135W, strain pre9, stronger effect = lower value",0.982
same,normalized growth,"locus YGR229C, strain SMI1, stronger effect = lower value",0.985
same,normalized growth,"locus YGR252W, strain gcn5, stronger effect = lower value",0.957
same,normalized growth,"locus YHR013C, strain ard1, stronger effect = lower value",0.904
same,normalized growth,"locus YHR027C, strain rpn1, stronger effect = lower value",0.995
same,normalized growth,"locus YHR030C, strain SLT2, stronger effect = lower value",1 and 1.04
same,normalized growth,"locus YHR079C, strain IRE1 (second series), stronger effect = lower value",0.973
same,normalized growth,"locus YHR079C, strain IRE1, stronger effect = lower value",1
same,normalized growth,"locus YHR094C, strain hxt1, stronger effect = lower value",0.988
same,normalized growth,"locus YHR129C, strain ARP1, stronger effect = lower value",0.997
same,normalized growth,"locus YHR142W, strain chs7, stronger effect = lower value",0.996
same,normalized growth,"locus YHR200W, strain rpn10, stronger effect = lower value",0.987
same,normalized growth,"locus YIL066C, strain RNR3, stronger effect = lower value",0.971
same,normalized growth,"locus YIL073C, strain SPO22, stronger effect = lower value",0.922
same,normalized growth,"locus YIL125W, strain kgd1, stronger effect = lower value",1
same,normalized growth,"locus YIR030C, strain dcg1, stronger effect = lower value",0.989
same,normalized growth,"locus YJL092W, strain hpr5, stronger effect = lower value",0.998
same,normalized growth,"locus YJL095W, strain BCK1 (second series), stronger effect = lower value",1
same,normalized growth,"locus YJL095W, strain BCK1, stronger effect = lower value",1.03 and 1.04
same,normalized growth,"locus YJL115W, strain asf1, stronger effect = lower value",0.995
same,normalized growth,"locus YJL129C, strain trk1, stronger effect = lower value",0.854 (active)
same,normalized growth,"locus YJL134W, strain LCB3, stronger effect = lower value",0.984
same,normalized growth,"locus YJL154C, strain vps35, stronger effect = lower value",1
same,normalized growth,"locus YJL164C, strain tpk1, stronger effect = lower value",0.953
same,normalized growth,"locus YJL166W, strain qcr8, stronger effect = lower value",0.943
same,normalized growth,"locus YJL168C, strain set2, stronger effect = lower value",0.977
same,normalized growth,"locus YJL187C, strain SWE1 (second series), stronger effect = lower value",0.989
same,normalized growth,"locus YJL187C, strain SWE1, stronger effect = lower value",1.01
same,normalized growth,"locus YJR043C, strain POL32, stronger effect = lower value",0.997
same,normalized growth,"locus YJR066W, strain TOR1, stronger effect = lower value",0.961
